Reference: PubChem BioAssay (Tox21)
Where “and” joins values, the source holds several entries; their conditions need not be identical. Equal values may be shown once. Records with an inconclusive call do not appear. Where a call stands in place of a potency, no number is given. Where a structure was tested more than once in an assay, its records may differ in their call. Calls of active or inactive are those of the source. Unless noted, the call rests on the fitted dose curve; in most records, active means well fitted curve in the direction sought with a large enough effect in the repeat runs; inconclusive means weak or mixed curves; inactive means no such curve, though single readings can be large; an effect the other way counts as inactive or inconclusive.

Columns and labels:
[1] = qHTS assay to identify small molecule antagonists of the androgen receptor (AR) signaling pathway using the MDA cell line in the presence of 0.5 nM R1881 - cell viability counter screen (AID 1259242); further: nearly all actives have a fitted effect of over 45% in size; further: potency means the concentration at half of the fitted maximal effect
How it was run: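 Live-cell protease fluorescence, CellTiter-Fluor, 30 min at 37C. Cells: MDA-kb2, 3,000/well, preincubated 5 hr. Compounds plus 0.5 nM R1881 final, 16 hr, 37C, 0% CO2.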

[2] = target: Estrogen receptor (Homo sapiens) (UniProt P03372); assay: qHTS assay to identify small molecule antagonists of the estrogen receptor alpha (ER-alpha) signaling pathway using the BG1 cell line in the presence of 0.1 nM 17-beta-estradiol (AID 1259244); further: nearly all actives have a fitted effect of over 50% in size; further: potency means the concentration at half of the fitted maximal effect
Estrogen receptor (Homo sapiens), sequence (P03372 whole entry, looked up): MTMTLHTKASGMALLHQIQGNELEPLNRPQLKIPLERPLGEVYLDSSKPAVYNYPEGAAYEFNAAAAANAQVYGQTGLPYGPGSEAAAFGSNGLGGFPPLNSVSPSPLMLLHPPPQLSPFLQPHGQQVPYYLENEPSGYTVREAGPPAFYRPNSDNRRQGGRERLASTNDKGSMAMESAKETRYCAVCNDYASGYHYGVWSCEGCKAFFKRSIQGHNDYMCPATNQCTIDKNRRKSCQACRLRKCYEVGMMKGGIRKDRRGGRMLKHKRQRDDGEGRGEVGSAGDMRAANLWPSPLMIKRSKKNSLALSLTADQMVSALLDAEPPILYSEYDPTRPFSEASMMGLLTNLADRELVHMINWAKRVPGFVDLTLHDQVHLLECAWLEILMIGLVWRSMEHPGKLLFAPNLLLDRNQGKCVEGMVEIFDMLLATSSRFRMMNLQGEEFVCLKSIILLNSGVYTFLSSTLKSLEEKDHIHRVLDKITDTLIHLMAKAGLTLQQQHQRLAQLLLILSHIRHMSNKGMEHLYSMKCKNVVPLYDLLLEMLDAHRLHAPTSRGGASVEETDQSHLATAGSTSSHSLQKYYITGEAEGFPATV
How it was run: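 Luminescence after ONE-Glo (30 min, room temperature) measured ERE-luciferase activity in VM7Luc4E2 cells treated 22 h with compound and 0.1 nM final 17beta-estradiol as stimulator.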

[3] = qHTS assay to identify small molecule HDAC inhibitors (AID 1259364); further: potency means the concentration at half of the fitted maximal effect;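 further: wild-type HCT-116 cells with endogenous class I/II HDAC activity; nearly all actives have a fitted effect of over 45% in size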
How it was run: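 HCT-116 (wild type), 1,500 cells/well, overnight; compound 2 hr 37C 5% CO2; HDAC-Glo I/II reagent 30 min RT; luminescence readout.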

[4] = qHTS assay to identify small molecule HDAC inhibitors - cell viability counter screen (AID 1259365); further: nearly all actives have a fitted effect of over 50% in size; further: potency means the concentration at half of the fitted maximal effect
How it was run: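 HCT-116 (wild type), 1,500 cells/well, overnight 37C/5% CO2; compound in DMSO 2hr; CellTiter-Glo 30min RT; luminescence read.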

[5] = qHTS assay to identify small molecule agonists of the sonic hedgehog signaling (Shh) pathway - cell viability counter screen (AID 1259366); further: nearly all actives have a fitted effect of over 50% in size; further: potency means the concentration at half of the fitted maximal effect
How it was run: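 CellTiter-Fluor fluorescence read-out, 1 hr at 37C, added after 23hr compound exposure. Cells: 3T3 Gli1-Luc, an NIH/3T3 clone with stably integrated Gli1-Luc reporter, plated 4hr before compound.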

[6] = qHTS assay to identify small molecule antagonists of the sonic hedgehog signaling (Shh) pathway - cell viability counter screen (AID 1259367); further: nearly all actives have a fitted effect of over 55% in size; further: potency means the concentration at half of the fitted maximal effect
How it was run: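 Cytotoxicity was assessed in parallel with Shh reporter activity by measuring live-cell protease fluorescence (CellTiter-Fluor) in NIH/3T3 cells stably carrying Gli1-Luc, treated with compound under conditioned medium stimulation for 23 hr plus 1 hr reagent incubation.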

[7] = qHTS assay to identify small molecule agonists of the sonic hedgehog signaling (Shh) pathway (AID 1259368; calls by dose curve;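 further: NIH/3T3-derived 3T3Gli1-Luc cells carrying a stable Gli1-driven firefly luciferase reporter; series mostly up to about 92 µM; nearly all actives have a fitted effect of over 15% in size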)
How it was run: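 Read-out: firefly luciferase luminescence from a Gli1 response element reporter stably integrated in NIH/3T3-derived 3T3Gli1-Luc cells, measured 30 min at room temperature after reagent addition. Compound exposure lasted 24 hr at 37 C, 5% CO2.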

[8] = qHTS assay to identify small molecule antagonists of the sonic hedgehog signaling (Shh) pathway (AID 1259369; calls by dose curve; further: nearly all actives have a fitted effect of over 45% in size; further: potency means the concentration at half of the fitted maximal effect)
How it was run: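 Luminescence readout: firefly Luc under Gli1 response element in 3T3Gli1-Luc cells (NIH/3T3 clone). Antagonist mode, stimulation by conditioned medium; compound exposure 24hr at 37 C, 5% CO2.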

[9] = qHTS assay to identify small molecule phospholipidosis (PLD) inducers (AID 1259344; active means well fitted curve in the direction sought with a large enough effect; an effect the other way counts as inactive or inconclusive; further: potency means the concentration at half of the fitted maximal effect)
How it was run: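 Cells (HepG2, 900 per well) attach for 4 h, receive LipidTOX Red and compound together, incubate 24 h at 37 C, are fixed 30 min with paraformaldehyde/Hoechst, then imaged at one site per well.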

Row | Structure (SMILES) | Potency [1] | Potency [2] | Potency [3] | Potency [4] | Potency [5] | Potency [6] | Potency [7] | Potency [8] | Potency [9] | PLD induction [9]
1 | O=C(Nc1ccccc1SSc1ccccc1NC(=O)c1ccccc1)c1ccccc1 | inactive | 27.4 µM (active) and inactive | 27.4 µM (active) and 19.3 µM (active) | inactive | 13.8 µM (active) and 13.7 µM (active) | 13.8 µM (active) and 12.2 µM (active) | inactive | 4.88 µM (active) and 5.45 µM (active) | – | –
2 | CC(C)(c1ccccc1)c1ccc(Nc2ccc(C(C)(C)c3ccccc3)cc2)cc1 | inactive | inactive | inactive | inactive | – | inactive | inactive | inactive | – | –
3 | COC(c1ccccc1)(c1ccccc1)[C@H](Oc1nc(C)cc(C)n1)C(=O)O | inactive | – | inactive | inactive | inactive | inactive | inactive | inactive | inactive | –
4 | O=C(O)c1cccc(C(=O)O)c1 | inactive | inactive | inactive | inactive | – | inactive | inactive | inactive | – | –
5 | c1cc(C(c2ccc(OCC3CO3)cc2)C(c2ccc(OCC3CO3)cc2)c2ccc(OCC3CO3)cc2)ccc1OCC1CO1 (stereo unspecified) | inactive | inactive | inactive | inactive | – | inactive | inactive | inactive | – | –
6 | CN(C)c1ccc(C(=C2C=CC(=[N+](C)C)C=C2)c2ccccc2)cc1 | 27.3 µM (active) and 2.98 µM (active) | – | 24.3 µM (active) and inactive and 13.3 µM (active) | 61.1 µM (active) and inactive | – | 2.98 µM (active) [middle of 4 runs] | inactive | 172 nM (active) and 376 nM (active) and 237 nM (active) | inactive | –
7 | Nc1ccc2cc3ccccc3cc2c1 | inactive | inactive | – | inactive | – | – | – | inactive | – | –
8 | CC(C)C(=O)c1c(C(C)C)nn2ccccc12 | inactive | – | inactive | inactive | – | inactive | inactive | – | – | -2.74% [at 7.66 µM] (inactive)
9 | CC1COc2c(N3CCN(C)CC3)c(F)cc3c(=O)c(C(=O)O)cn1c23 (stereo unspecified) | inactive | – | inactive | inactive | inactive | inactive | inactive | inactive | inactive | –
10 | CC[C@]1(O)C[C@@H]2CN(CCc3c([nH]c4ccccc34)[C@@](C(=O)OC)(c3cc4c(cc3OC)N(C)[C@H]3[C@@](O)(C(=O)OC)[C@H](OC(C)=O)[C@]5(CC)C=CCN6CC[C@]43[C@@H]65)C2)C1 | inactive | – | inactive | inactive | 11.9 µM (active) | 29.8 nM (active) | inactive | 37.6 nM (active) | inactive | –
11 | C=C(C)C1CC=C(C)C(OC(C)=O)C1 (stereo unspecified) | inactive | inactive | inactive | inactive | inactive | inactive | inactive | inactive | – | –
12 | CC(=O)CC(=O)Nc1ccc2[nH]c(=O)[nH]c2c1 | inactive | inactive | inactive | inactive | inactive | inactive | inactive | inactive | – | –
13 | CNCCC(Oc1ccc(C(F)(F)F)cc1)c1ccccc1 (stereo unspecified) | 29.8 µM (active) | – | inactive | inactive | 60.3 µM (active) and 29.8 µM (active) | 26.9 µM (active) and 29.8 µM (active) | inactive | 15200 nM (active) | 10 µM (active) | –
14 | CCCCN(CCO)CCCC | inactive | inactive | inactive | inactive | – | inactive | inactive | inactive | – | –
15 | c1ccc2cc3c(ccc4ccccc43)cc2c1 | inactive | inactive | 30.7 µM (active) and 27.3 µM (active) | inactive | inactive | inactive | inactive | inactive | – | –
16 | Cc1cc(C(C)(C)C)c(O)c(C(C)(C)C)c1 | inactive | – | inactive | inactive | inactive | inactive | inactive | inactive | inactive | –
17 | NC(N)=NC(=O)Cc1c(Cl)cccc1Cl | inactive | – | inactive | inactive | – | inactive | inactive | inactive | inactive | –
18 | NC12CC3CC(CC(C3)C1)C2 | inactive | – | inactive | inactive | inactive | inactive | inactive | – | inactive | –
